{"source": "PubChem BioAssay (EPA / NIEHS)", "note": "Active and inactive are the calls of the source. The calls were made as follows: active = hit-call score of the fitted dose curve at least 0.9, where 1 is the maximum; inactive = score below 0.9."}
{"read-out": "Tissue Factor, F3 (gene 2152)", "experiment": "BSK_CASM3C_TissueFactor: BioMAP Diversity Plus: CASM3C Assay for Tissue Factor Biomarker Activity (AID 2283052);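 also: cell surface tissue factor protein level read by ELISA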", "settings": "primary human coronary artery smooth muscle cells; actives raise or lower the signal"}
{"smiles": "COc1cc(Cl)c(OC)cc1Cl", "outcome": "inactive"}
{"smiles": "Cc1nc(N(C)C)nc(OC(=O)N(C)C)c1C", "outcome": "inactive"}
{"smiles": "CCCCOCN(C(=O)CCl)c1c(CC)cccc1CC", "outcome": "inactive"}
{"smiles": "COc1cc(OC)nc(NC(=O)NS(=O)(=O)c2ncccc2OCC(F)(F)F)n1", "outcome": "inactive"}
{"smiles": "CC(C)=CC1C(C(=O)OCc2coc(Cc3ccccc3)c2)C1(C)C", "note": "(stereo not drawn)", "outcome": "inactive"}
{"smiles": "Nc1c(Cl)c(F)nc(OCC(=O)O)c1Cl", "outcome": "inactive"}
{"smiles": "CC(C)N1C(=O)N(c2ccccc2)CSC1=NC(C)(C)C", "outcome": "inactive"}
{"smiles": "O=C1C2CC=CCC2C(=O)N1SC(Cl)(Cl)Cl", "note": "(stereo not drawn)", "outcome": "inactive"}
{"smiles": "N#Cc1c(Cl)cccc1Cl", "outcome": "inactive"}
{"smiles": "CNC(=O)N(C)c1nnc(C(C)(C)C)s1", "outcome": "inactive"}
{"smiles": "CCOc1nc(C(Cl)(Cl)Cl)ns1", "outcome": "inactive"}
{"smiles": "Cc1ccc(N=CN(C)C=Nc2ccc(C)cc2C)c(C)c1", "outcome": "inactive"}
{"smiles": "OC(c1ccc(Cl)cc1)(c1ccc(Cl)cc1)C(Cl)(Cl)Cl", "outcome": "inactive"}
{"smiles": "COP(=S)(OC)SCn1nnc2ccccc2c1=O", "outcome": "inactive"}
{"smiles": "COc1ccc(-c2ccccc2)cc1NNC(=O)OC(C)C", "outcome": "inactive"}
{"smiles": "Cc1cnc(C2=NC(C)(C(C)C)C(=O)N2)c(C(=O)O)c1", "note": "(stereo not drawn)", "outcome": "inactive"}
{"read-out": "Interferon-gamma inducible Protein 10 (IP10), CXCL10 (gene 3627)", "experiment": "BSK_hDFCGF_IP10: BioMAP Diversity Plus: hDFCGF Assay for Interferon-gamma inducible Protein 10 (IP10) Biomarker Activity (AID 2283053)", "settings": "primary human foreskin fibroblasts; actives raise or lower the signal", "in_short": "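Human foreskin fibroblast primary cells (hDFCGF system) were dosed with chemical and assayed at 24 h; IP-10 measured by ELISA. Activity fitted bidirectionally relative to DMSO negative control as baseline.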"}
{"smiles": "CC1(C)CCC(=Cc2ccc(Cl)cc2)C1(O)Cn1cncn1", "note": "(stereo not drawn)", "outcome": "inactive"}
{"smiles": "CC1(C)C(C(=O)OC(C#N)c2cccc(Oc3ccccc3)c2)C1(C)C", "note": "(stereo not drawn)", "outcome": "inactive"}
{"smiles": "CCOP(=O)(OCC)Oc1nc(Cl)c(Cl)cc1Cl", "AC50": "20 µM (active)"}
{"smiles": "CCSC(=O)N1CCCCCC1", "outcome": "inactive"}
{"smiles": "CCCN(CC)CC1COC2(CCC(C(C)(C)C)CC2)O1", "note": "(stereo not drawn)", "AC50": "1.98 µM (active)"}
{"smiles": "COCC(=O)N(c1c(C)cccc1C)C(C)C(=O)OC", "note": "(stereo not drawn)", "outcome": "inactive"}
{"smiles": "Clc1cccc(C(Cl)(Cl)Cl)n1", "AC50": "29.8 µM (active)"}
{"smiles": "CC1(C)C(C=C(Cl)Cl)C1C(=O)OC(C#N)c1cccc(Oc2ccccc2)c1", "note": "(stereo not drawn)", "outcome": "inactive"}
{"smiles": "Nc1c(Cl)c(Cl)nc(C(=O)O)c1Cl", "outcome": "inactive"}
{"smiles": "CC(C)(C)C(=O)C(Oc1ccc(Cl)cc1)n1cncn1", "note": "(stereo not drawn)", "outcome": "inactive"}
{"smiles": "CCOc1nc(F)cc2nc(S(=O)(=O)Nc3c(Cl)cccc3Cl)nn12", "outcome": "inactive"}
{"smiles": "C=C(C)CN(CC)c1c([N+](=O)[O-])cc(C(F)(F)F)cc1[N+](=O)[O-]", "AC50": "20 µM (active)"}
{"smiles": "N#Cc1c[nH]cc1-c1cccc2c1OC(F)(F)O2", "outcome": "inactive"}
{"smiles": "CS(=O)(=O)c1ccc(C(=O)C2C(=O)CCCC2=O)c([N+](=O)[O-])c1", "outcome": "inactive"}
{"smiles": "COC(=O)c1c(C(F)F)nc(C(F)(F)F)c(C2=NCCS2)c1CC(C)C", "AC50": "6.09 µM (active)"}
{"smiles": "CCNP(=S)(OC)O/C(C)=C/C(=O)OC(C)C", "note": "(stereo not drawn)", "outcome": "inactive"}
{"smiles": "CC(C)Oc1cccc(NC(=O)c2ccccc2C(F)(F)F)c1", "outcome": "inactive"}
{"smiles": "CS(=O)(=O)c1cc(C(F)(F)F)ccc1C(=O)c1cnoc1C1CC1", "outcome": "inactive"}
{"smiles": "CCC(C)n1c(=O)[nH]c(C)c(Br)c1=O", "note": "(stereo not drawn)", "outcome": "inactive"}
{"smiles": "CCOC(=O)C(C)OC(=O)c1cc(Oc2ccc(C(F)(F)F)cc2Cl)ccc1[N+](=O)[O-]", "note": "(stereo not drawn)", "outcome": "inactive"}
{"smiles": "COc1cc(Cl)c(OC)cc1Cl", "outcome": "inactive"}
{"smiles": "Cc1nc(N(C)C)nc(OC(=O)N(C)C)c1C", "outcome": "inactive"}
{"smiles": "CCCCOCN(C(=O)CCl)c1c(CC)cccc1CC", "AC50": "24.6 µM (active)"}
{"smiles": "COc1cc(OC)nc(NC(=O)NS(=O)(=O)c2ncccc2OCC(F)(F)F)n1", "outcome": "inactive"}
{"smiles": "CC(C)=CC1C(C(=O)OCc2coc(Cc3ccccc3)c2)C1(C)C", "note": "(stereo not drawn)", "AC50": "3.97 µM (active)"}
{"smiles": "Nc1c(Cl)c(F)nc(OCC(=O)O)c1Cl", "outcome": "inactive"}
{"smiles": "CC(C)N1C(=O)N(c2ccccc2)CSC1=NC(C)(C)C", "AC50": "15.7 µM (active)"}
{"smiles": "O=C1C2CC=CCC2C(=O)N1SC(Cl)(Cl)Cl", "note": "(stereo not drawn)", "AC50": "6.95 µM (active)"}
{"smiles": "N#Cc1c(Cl)cccc1Cl", "outcome": "inactive"}
{"smiles": "CNC(=O)N(C)c1nnc(C(C)(C)C)s1", "outcome": "inactive"}
{"smiles": "CCOc1nc(C(Cl)(Cl)Cl)ns1", "outcome": "inactive"}
{"smiles": "Cc1ccc(N=CN(C)C=Nc2ccc(C)cc2C)c(C)c1", "AC50": "29.1 µM (active)"}
{"smiles": "OC(c1ccc(Cl)cc1)(c1ccc(Cl)cc1)C(Cl)(Cl)Cl", "AC50": "9.87 µM (active)"}
{"smiles": "COP(=S)(OC)SCn1nnc2ccccc2c1=O", "outcome": "inactive"}
{"smiles": "COc1ccc(-c2ccccc2)cc1NNC(=O)OC(C)C", "outcome": "inactive"}
{"smiles": "Cc1cnc(C2=NC(C)(C(C)C)C(=O)N2)c(C(=O)O)c1", "note": "(stereo not drawn)", "outcome": "inactive"}
{"read-out": "Urokinase-type plasminogen activator receptor (uPAR), PLAUR (gene 5329)", "experiment": "BSK_CASM3C_uPAR: BioMAP Diversity Plus: CASM3C Assay for Urokinase-type plasminogen activator receptor (uPAR) Biomarker Activity (AID 2283054);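 also: cell-surface uPAR protein level quantified by ELISA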", "settings": "primary human coronary artery smooth muscle cells; actives raise or lower the signal"}
{"smiles": "CC1(C)CCC(=Cc2ccc(Cl)cc2)C1(O)Cn1cncn1", "note": "(stereo not drawn)", "outcome": "inactive"}
{"smiles": "CC1(C)C(C(=O)OC(C#N)c2cccc(Oc3ccccc3)c2)C1(C)C", "note": "(stereo not drawn)", "outcome": "inactive"}
{"smiles": "CCOP(=O)(OCC)Oc1nc(Cl)c(Cl)cc1Cl", "outcome": "inactive"}
{"smiles": "CCSC(=O)N1CCCCCC1", "outcome": "inactive"}
{"smiles": "CCCN(CC)CC1COC2(CCC(C(C)(C)C)CC2)O1", "note": "(stereo not drawn)", "outcome": "inactive"}
{"smiles": "COCC(=O)N(c1c(C)cccc1C)C(C)C(=O)OC", "note": "(stereo not drawn)", "outcome": "inactive"}
{"smiles": "Clc1cccc(C(Cl)(Cl)Cl)n1", "outcome": "inactive"}
{"smiles": "CC1(C)C(C=C(Cl)Cl)C1C(=O)OC(C#N)c1cccc(Oc2ccccc2)c1", "note": "(stereo not drawn)", "outcome": "inactive"}
{"smiles": "Nc1c(Cl)c(Cl)nc(C(=O)O)c1Cl", "outcome": "inactive"}
{"smiles": "CC(C)(C)C(=O)C(Oc1ccc(Cl)cc1)n1cncn1", "note": "(stereo not drawn)", "outcome": "inactive"}
{"smiles": "CCOc1nc(F)cc2nc(S(=O)(=O)Nc3c(Cl)cccc3Cl)nn12", "outcome": "inactive"}
{"smiles": "C=C(C)CN(CC)c1c([N+](=O)[O-])cc(C(F)(F)F)cc1[N+](=O)[O-]", "outcome": "inactive"}
{"smiles": "N#Cc1c[nH]cc1-c1cccc2c1OC(F)(F)O2", "outcome": "inactive"}
{"smiles": "CS(=O)(=O)c1ccc(C(=O)C2C(=O)CCCC2=O)c([N+](=O)[O-])c1", "outcome": "inactive"}
{"smiles": "COC(=O)c1c(C(F)F)nc(C(F)(F)F)c(C2=NCCS2)c1CC(C)C", "outcome": "inactive"}
{"smiles": "CCNP(=S)(OC)O/C(C)=C/C(=O)OC(C)C", "note": "(stereo not drawn)", "outcome": "inactive"}
{"smiles": "CC(C)Oc1cccc(NC(=O)c2ccccc2C(F)(F)F)c1", "outcome": "inactive"}
{"smiles": "CS(=O)(=O)c1cc(C(F)(F)F)ccc1C(=O)c1cnoc1C1CC1", "outcome": "inactive"}
{"smiles": "CCC(C)n1c(=O)[nH]c(C)c(Br)c1=O", "note": "(stereo not drawn)", "outcome": "inactive"}
{"smiles": "CCOC(=O)C(C)OC(=O)c1cc(Oc2ccc(C(F)(F)F)cc2Cl)ccc1[N+](=O)[O-]", "note": "(stereo not drawn)", "outcome": "inactive"}
{"smiles": "COc1cc(Cl)c(OC)cc1Cl", "outcome": "inactive"}
{"smiles": "Cc1nc(N(C)C)nc(OC(=O)N(C)C)c1C", "outcome": "inactive"}
{"smiles": "CCCCOCN(C(=O)CCl)c1c(CC)cccc1CC", "AC50": "29.3 µM (active)"}
{"smiles": "COc1cc(OC)nc(NC(=O)NS(=O)(=O)c2ncccc2OCC(F)(F)F)n1", "outcome": "inactive"}
{"smiles": "CC(C)=CC1C(C(=O)OCc2coc(Cc3ccccc3)c2)C1(C)C", "note": "(stereo not drawn)", "outcome": "inactive"}
{"smiles": "Nc1c(Cl)c(F)nc(OCC(=O)O)c1Cl", "outcome": "inactive"}
{"smiles": "CC(C)N1C(=O)N(c2ccccc2)CSC1=NC(C)(C)C", "outcome": "inactive"}
{"smiles": "O=C1C2CC=CCC2C(=O)N1SC(Cl)(Cl)Cl", "note": "(stereo not drawn)", "AC50": "32.2 µM (active)"}
{"smiles": "N#Cc1c(Cl)cccc1Cl", "outcome": "inactive"}
{"smiles": "CNC(=O)N(C)c1nnc(C(C)(C)C)s1", "outcome": "inactive"}
{"smiles": "CCOc1nc(C(Cl)(Cl)Cl)ns1", "outcome": "inactive"}
{"smiles": "Cc1ccc(N=CN(C)C=Nc2ccc(C)cc2C)c(C)c1", "outcome": "inactive"}
{"smiles": "OC(c1ccc(Cl)cc1)(c1ccc(Cl)cc1)C(Cl)(Cl)Cl", "AC50": "32.9 µM (active)"}
{"smiles": "COP(=S)(OC)SCn1nnc2ccccc2c1=O", "outcome": "inactive"}
{"smiles": "COc1ccc(-c2ccccc2)cc1NNC(=O)OC(C)C", "outcome": "inactive"}
{"smiles": "Cc1cnc(C2=NC(C)(C(C)C)C(=O)N2)c(C(=O)O)c1", "note": "(stereo not drawn)", "outcome": "inactive"}
